Sfp inh = qHTS Assay for Inhibitors of Bacillus subtilis Sfp phosphopantetheinyl transferase (PPTase) | 4'-phosphopantetheinyl transferase ffp (Bacillus subtilis), Q9F4F7 | Biochemical Sfp PPTase activity, qHTS | Potency, µM, without a hit: largest response in the series, negative = inhibition, most hits filed as inhibitors | actives 3.5% (n = 310,000); active = well fitted curve in the direction sought with a large enough effect; inconclusive = small, poorly fitted or top-dose-only effect, or another doubt; inactive = no such curve, though single readings can be large; an effect the other way counts as inactive or inconclusive;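 also: the enzyme is Sfp with the accession as filed and its product quenches rhodamine fluorescence; potency is read from the fitted curve at half-maximal effect; 0% = enzyme reaction without inhibitor and -100% = no enzyme wells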
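Compounds were incubated with enzyme (final 15 nM) for 15 min at room temperature before substrate addition started the reaction. Fluorescence at 525 nm excitation, 598 nm emission was recorded immediately and after 30 minutes.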
FBPA coupling cs = qHTS Assay for Inhibitors of Fructose-1,6-bisphosphate Aldolase from Giardia Lamblia: Coupling assay counterscreen; coupling enzyme system counterscreen, AmpLite Red fluorescence; activity change, negative = inhibition, % at 58.2 µM, hits read low; actives 0.67% (n = 290,000); AID 2472, 2010; in the data active = activity change below about -30%
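Compounds tested against the coupling enzymes alone at 57.5 uM final; readout was AmpLite Red fluorescence (525/598 nm) after 20 min at RT.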
NPSR antag = qHTS Assay for Antagonists of the Neuropeptide S Receptor: cAMP Signal Transduction; Potency, µM (top dose mostly 38.3 µM), for inactives: at the top dose activity change, negative = inhibition, actives largely listed as inhibitors; AID 1461, 2008; CHO-NPSR cells, cAMP TR-FRET, antagonist mode; Q6W5P4; actives 1% (n = 220,000); active = well fitted curve in the direction sought with a large enough effect; inconclusive = small, poorly fitted or top-dose-only effect, or another doubt; inactive = no such curve, though single readings can be large; an effect the other way counts as inactive or inconclusive; also: potency is read from the fitted curve at half-maximal effect; nearly all actives have a fitted effect of over 50% in size
Target sequence (Q6W5P4 whole entry, looked up): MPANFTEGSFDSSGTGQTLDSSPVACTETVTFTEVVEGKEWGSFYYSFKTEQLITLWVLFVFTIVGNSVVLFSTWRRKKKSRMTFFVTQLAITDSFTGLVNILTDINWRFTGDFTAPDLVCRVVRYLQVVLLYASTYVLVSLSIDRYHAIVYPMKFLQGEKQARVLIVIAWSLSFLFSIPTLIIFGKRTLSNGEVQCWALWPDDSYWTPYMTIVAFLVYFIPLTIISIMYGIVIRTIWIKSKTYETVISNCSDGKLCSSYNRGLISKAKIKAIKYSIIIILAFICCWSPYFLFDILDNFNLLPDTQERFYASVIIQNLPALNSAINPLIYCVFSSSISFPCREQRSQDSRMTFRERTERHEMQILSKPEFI
ALDH1A1 block = qHTS Assay for Inhibitors of Aldehyde Dehydrogenase 1 (ALDH1A1); Purified ALDH1A1, NADH fluorescence, propionaldehyde substrate; Potency, µM (doses to about 75.3 µM), for inactives: top-dose activity, negative = inhibition, most hits filed as inhibitors; actives 7.3% (n = 220,000);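 also: potency is read from the fitted curve at half-maximal effect; plate controls were no enzyme wells and a reference inhibitor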
RGS12 GoLoco inh = qHTS Assay for Inhibitors of RGS12 GoLoco Motif Activity (Red Fluorophore). actives 0.44% (n = 230,000). Gai1:RGS12 GoLoco peptide FP, rhodamine, 10 min. Potency, µM (highest dose often 61.6 µM), for inactives: at the highest dose activity, negative = inhibition, hits mostly inhibitors. AID 880, 2007; active = well fitted inhibition curve with a large enough effect, not every such curve was filed as active; inactive = no such curve, though single readings can be large or run the other way; also: potency is read from the fitted curve at half-maximal effect; nearly all actives have a fitted effect of over 30% in size
KDM4E inh = qHTS Assay for Inhibitors of Human Jumonji Domain Containing 2E (JMJD2E). AID 2147, 2009. JMJD2E catalytic domain, FDH-coupled NADH fluorescence (FDH is formaldehyde dehydrogenase). actives 1.6% (n = 230,000). Potency, µM (series often up to 57.1 µM), without a hit: at the top dose activity change, negative = inhibition, most hits filed as inhibitors;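 also: potency is read from the fitted curve at half-maximal effect; 0% = wells with enzyme and -100% = buffer wells without enzyme; nearly all actives have a fitted effect of over 50% in size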
Target sequence (B2RXH2 1-337 limits assumed): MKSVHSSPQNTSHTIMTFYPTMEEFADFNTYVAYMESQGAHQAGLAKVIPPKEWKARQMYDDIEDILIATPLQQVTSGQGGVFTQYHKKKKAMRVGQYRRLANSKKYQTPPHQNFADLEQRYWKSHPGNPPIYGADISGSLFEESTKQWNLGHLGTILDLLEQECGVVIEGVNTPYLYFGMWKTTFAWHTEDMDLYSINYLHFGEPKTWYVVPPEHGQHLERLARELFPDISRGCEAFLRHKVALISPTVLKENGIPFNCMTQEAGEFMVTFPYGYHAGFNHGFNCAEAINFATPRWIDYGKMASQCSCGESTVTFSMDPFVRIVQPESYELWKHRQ
* hit, by the source's call; ? = inconclusive; . = no result shown; ! = not active in a repeat; [ ] = remark or other dose. Rows were chosen to be rich in hits. Some 8.5% of all compounds tested hit in one or more screens of this group. Unless noted, calls follow the shape of the dose curve; as a rule, active = well fitted inhibition curve with a large enough effect (not every such curve was filed as active); inconclusive = small, poorly fitted or top-dose-only effect, or another doubt; inactive = no such curve, though single readings can be large or run the other way. Unless noted, % is scaled to controls: 0 for no effect and ±100 for the full control effect.

SMILES	Sfp inh	FBPA coupling cs	NPSR antag	ALDH1A1 block	RGS12 GoLoco inh	KDM4E inh
COc1cc(NS(=O)(=O)c2cccc([N+](=O)[O-])c2)c2ncccc2c1	14%	-26	.	.	.	.
COc1ccc(CCn2c(NN)nc3c2c(=O)[nH]c(=O)n3C)cc1	50µM*	-24	0%	.	20%	?
NC(=O)N1CCC2(CC1)NC(=O)N(c1ccccc1)N2	-7%	-1	14%	3.5µM*	-19%	?
COc1ccc(C(=O)CCC(=O)Nc2cc(Cl)c(O)c(Cl)c2)cc1	-2%	0	.	.	.	.
Cc1cc(C)n2nc(C(=O)Nc3nnc(C4CC4)s3)nc2n1	50µM*	1	-6%[46.1 µM]	-5%	8%	0%
O=C(Cc1ccc(Cl)cc1Cl)Nc1cccc(S(=O)(=O)Nc2ccccc2F)c1	8.9µM*	2	-21%	3.5µM*	-8%	-12%
C/C=C\C=C/C(=O)Nc1cccc(C2=NOC3(C2)C[C@H](C(N)=O)N(C(=O)c2ccc(OC)cc2)C3)c1 (stereo partly specified)	13µM*	2	19%	.	-5%	-16%
CCCOc1ccc(/C=N/Nc2ccccn2)cc1OC	?	4	-12%	-14%	16%	?
COC/C=C/C1=CC2=CC(=O)C(C)(OC(=O)c3cnc4ccccc4n3)C(=O)C2=CN1CCCCO (stereo unspecified)	-5%	-32*!	8%	13%[13.5 µM]	-1%[14.2 µM]	8.9µM*!
Oc1c(N=NC(=S)Nc2ccccc2F)c2ccccc2n1Cc1ccccc1F	2%	0	-17%	20µM*	1%	7%
S=C(NNC(=S)Nc1ccccc1)Nc1ccccc1	50µM*	3	.	.	.	.
O=C1C2C3C=CC(C4CC34)C2C(=O)N1/N=C/c1ccc(-c2ccc(Cl)cc2[N+](=O)[O-])o1 (stereo unspecified)	-27%	-20	-18%[46.1 µM]	?	8%	-3%
CCCCCCCC1=CC2=CC(=O)C(C)(OC(C)=O)C(=O)C2=CN1CCc1ccccc1 (stereo unspecified)	-6%	-2	-12%	-4%	21%	-11%
S=C(Nc1cccc(Cl)c1Cl)Nn1cnnc1	35µM*	8	17%	2.8µM*	-1%	-3%
C[C@@H](C(=O)NCC1CC1)[C@@H]1C[C@@]1(C)[C@@H](NC(=O)OCc1ccccc1)c1ccccc1	-17%	2	-36%	-9%	7%	1%
CC(=S)c1c(C)cc2cc(C)ccn12	?	-2	-2%	?	-6%	?
COc1ccc(-n2nc(C(=O)NCC(=O)NCC3CCCO3)c3ccccc3c2=O)c(OC)c1 (stereo unspecified)	17%	3	-1%[46.1 µM]	13µM*	.	20%
CC(=O)Oc1c(-c2ccc(Br)o2)oc2ccccc2c1=O	2%	2	.	.	.	.
O=C(CSc1nnc2c3ccccc3c3ccccc3c2n1)Nc1ccccc1	9%	-44*	?	0%	124%	-10%
Cc1ccc(C2/C(=C(/O)c3ccc4c(c3)CC(C)O4)C(=O)C(=O)N2CCCn2ccnc2)cc1 (stereo unspecified)	20%	.	.	.	.	.
O=C(Nc1ccc(Cl)cc1)[C@@H]1[C@@H]2C(=O)N(c3ccc(Cl)cc3Cl)C(=O)[C@@H]2[C@H]2C=CC=NN21	-10%	-4	-14%[46.1 µM]	22µM*	138%	-30%
CC(C)C1Oc2ccccc2N(CC(=O)N(Cc2ccncc2)Cc2ccco2)C1=O (stereo unspecified)	45µM*	4	-6%[46.1 µM]	-9%	-2%	6%
N#Cc1cccc(NC(=O)N2CC3(CCN(C(=O)c4ccco4)CC3)C2)c1	5%	1	.	9.5µM*	-13%	.
COC(=O)c1cn(CC(=O)Nc2ccccc2C)c2ccccc12	3%	0	.	.	.	.
Cc1ccc(Sc2ccc(/C=N/O)cc2[N+](=O)[O-])cc1	-12%	-2	?	3%	1%	0%
SMILES	Sfp inh	FBPA coupling cs	NPSR antag	ALDH1A1 block	RGS12 GoLoco inh	KDM4E inh
Cc1cc(-n2cnnn2)cc(C)c1S(=O)(=O)N(C)c1ccccc1	11%	-5	.	.	.	.
CC1=NN(CCC#N)C(=O)/C1=C/c1ccc(N(C)C)cc1	4%	-7	2%	7.9µM*	59%	-16%
CCOc1cccc(C(=O)NC(=S)Nc2ccc(Cl)cc2C(=O)O)c1	45µM*	0	-4%	?	7%	?
CCO[C@H]1OC(C(=O)N2CCN(Cc3ccccc3)CC2)=C[C@@H](c2ccc(C(F)(F)F)cc2)[C@@H]1CCCO	-10%	1	57%	4.5µM*	1%	2%
COc1cc(C(=S)N2CCOCC2)cc(OC)c1OC(=O)c1ccc(C)cc1	14%	0	.	.	.	.
COc1ccc(CCNC(=O)c2cc3ccccc3oc2=O)cc1	11%	-1	.	.	.	.
COc1ccc(-n2c(O)c(C=Nc3ccccc3)c3ccccc3c2=O)cc1	2%	2	-9%	6%	5%	4%
Cc1cc(C)nc(-n2nc(C)cc2NC(=O)CN2CCCC(C)C2)n1 (stereo unspecified)	5%	-2	2%[46.1 µM]	?	-1%	-3%
N#Cc1c(NC(=O)/C=C/c2ccco2)sc2c1CCCC2	?	-1	6%	32µM*	64%	?
NC[C@@H](O)c1ccc(O)c(O)c1	?	-36*!	.	0%	0%	3.5µM*
Cn1cccc1/C=C1\CCC/C(=C\c2cccn2C)C1=O	-23%	-5	-14%[46.1 µM]	7.9µM*	80%	-16%
FC(F)(F)c1cc(C(F)(F)F)c2ccc(N3CCN(c4ccc(Cl)cc4)CC3)nc2n1	22%	0	0%[46.1 µM]	8%	1%	5%
CCCOc1ccccc1Cn1c(=O)oc2ccccc21	-7%	0	.	.	.	.
CCOc1ccccc1N(CC(=O)NC1CCCCC1)S(=O)(=O)c1ccccc1	11%	-2	.	.	.	.
O=C(CSc1nnc(SCc2ccc(Cl)cc2)s1)c1ccc2c(c1)OCO2	10%	-2	-8%	2.2µM*	2%	-8%
O=S(=O)(CCOc1ccccc1)N1CCOCC1	2%	1	10%	20µM*	10%	1%
CN(CCCC(=O)N1CCCC(C(N)=O)C1)S(=O)(=O)c1ccc(F)cc1 (stereo unspecified)	15%	1	.	.	.	.
COc1cccc(C(=O)NC2CC3CCCC(C2)N3CC(=O)Nc2ccccc2)c1 (stereo unspecified)	-12%	-36*	-27%[46.1 µM]	?	-16%	?
N#Cc1ccc(/C=C/C(=O)c2cccnc2)cc1	50µM*	1	-10%	?	-1%	-4%
